Shn3 inh set2 = Schnurri-3 reporter inhibition in Clone20 osteoblasts. inhibition, % at 12.5 µM. Clone20 osteoblast Shn3 3'UTR firefly luciferase, 24 h. 360,000 tested, 0.52% active;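 active = mean inhibition of at least 75% with every replicate also reaching 75%; inconclusive = mean inhibition at least 75% but some replicate below; inactive = mean inhibition below 75%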
EBV LMP1 NFkB = inhibitors of Epstein-Barr LMP1-induced NF-kappaB reporter | inhibition, % at 12.5 µM | 350,000 tested, 0.69% active | LMP1-induced NF-kappaB luciferase reporter cells, luminescence; in the data active = inhibition above about 41%; inconclusive = no clear call, values can overlap the other calls
Peg3 prom inh = reduces Peg3 promoter-driven luciferase expression in HeLa | 360,000 tested, 1.7% active | inhibition, % at 20 µM | AID 588405 | HeLa PEG-Prom luciferase reporter, luminescence, overnight;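 active = inhibition of at least 50% at 20 µM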
PAX8 inh HTS = PAX8 transcriptional activity inhibition. RMG-I TPO-luciferase reporter, SteadyGlo, 24 h. inhibition, % at 12.6 µM. 360,000 tested, 1.2% active;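 active = mean replicate inhibition at least 60% with every replicate also reaching 60%; inconclusive = only one of the two criteria is met; inactive = mean below 60% and not all replicates reaching 60%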;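 note: luciferase light reporting Pax8 driven TPO promoter activity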
HIF-2a block = HIF-2a inhibition | inhibition, % at 18.8 µM | 360,000 tested, 0.72% active | 786-0 RCC cells HIF-2a reporter, luciferase luminescence, overnight;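 active = inhibition of the luminescence signal of 40% or more relative to plate controls, in a single-dose primary screen at 18.75 µM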
MITF TRPM1 inh = MITF TRPM1 promoter inhibition in SK-MEL-5 cells; AID 488899; 330,000 tested, 0.83% active; SK-MEL-5 TRPM1 promoter luciferase, 24 h; inhibition, % at 12.5 µM;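 active = mean inhibition across replicates of 60% or more, whatever share of single replicates reaches that level; inconclusive = some that reach 60%, reason not given; inactive = mean inhibition across replicates below 60%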
Hits are given with their value; - = inactive; ? = inconclusive; . = no result given. The list is not random: actives were taken first. Their share in the collection is about 2.8%.

SMILES | Shn3 inh set2 | EBV LMP1 NFkB | Peg3 prom inh | PAX8 inh HTS | HIF-2a block | MITF TRPM1 inh
CCN(CC)C(=O)c1oc2ccc(S(=O)(=O)N3CC(C)CC(C)C3)cc2c1C (centres undefined) | 90.6 | - | - | - | - | -
Cn1cc(/C=N/n2cnc3sc4c(c3c2=O)CCCC4)c2ccccc21 | - | - | - | - | - | -
Cc1[nH]n(-c2ccccc2)c(=O)c1N=Nc1ccc2c(c1)OCCO2 | - | - | - | - | - | -
CCCc1cnc(Nc2nc(C(N)Cc3ccc(OC)cc3)cs2)nc1 (centres undefined) | - | . | 100 | - | - | .
O=C(O)[C@H]1[C@H](CO)[C@H]2Cn3c(ccc(-c4cccc(F)c4)c3=O)[C@H]2N1C(=O)c1ccccn1 | . | . | . | - | . | .
CN(C)c1cccc(C(=O)N/N=C/c2ccccc2F)c1 | - | 44 | - | - | - | -
Cc1ccccc1NC(=S)NNc1ncc(C(F)(F)F)cc1Cl | - | - | - | - | - | -
C[C@@H]1CN([C@@H](C)CO)C(=O)c2ccccc2-c2ccccc2CO[C@H]1CN(C)C(=O)Nc1ccc(F)cc1 | . | . | . | - | . | .
CC1(C)OC(C(O)(c2ccccc2)c2ccccc2)[C@@H](C(O)(c2ccccc2)c2ccccc2)O1 (some centres undefined) | - | - | 64.4 | - | - | -
Cc1ccc2c(C)nc(Nc3nc(CSc4nc5ccccc5[nH]4)cc(=O)[nH]3)nc2c1 | - | - | 108.6 | . | - | 80.0
COC(=O)[C@]12C[C@H](CC(=O)N3CCN(C(=O)c4ccco4)CC3)C(=O)N(Cc3ccccc3)C1=C[C@H](C(C)(C)C)O[C@@H]2C | . | . | . | 74 | . | .
Cc1ccc(N2CCCCn3c2nc2c3c(=O)n(CC(=O)O)c(=O)n2C)cc1 | - | 56 | - | . | - | -
C[C@@H]1CN([C@@H](C)CO)C(=O)Cc2cc(NC(=O)NC3CCCCC3)ccc2O[C@@H]1CN(C)Cc1ccc(-c2ccccc2)cc1 | . | . | . | 101.8 | . | .
CC(C)NC(=O)N(C)C[C@H]1Oc2c(NC(=O)Nc3ccc(C(F)(F)F)cc3)cccc2C(=O)N([C@@H](C)CO)C[C@H]1C | . | . | . | - | . | .
Cn1cc(C(=O)N/N=C/c2ccc(Br)c([N+](=O)[O-])c2)c2ccccc21 | - | . | 52 | - | - | .
O=Cc1ccc(Sc2nnc(-c3ccccc3)o2)c([N+](=O)[O-])c1 | - | - | - | . | - | -
O=C(Nc1ccc2c(c1)[C@@H]1C[C@@H](CC(=O)N3CCc4ccccc4C3)O[C@@H](CO)[C@@H]1O2)Nc1ccccc1F | . | . | . | 64 | . | .
C[C@H]1CCCCO[C@H](CN(C)C(=O)Nc2cccc3ccccc23)[C@@H](C)CN([C@@H](C)CO)C(=O)c2cc(NS(=O)(=O)c3ccc(F)cc3)ccc2O1 | . | . | . | 87.4 | . | .
COC(=O)c1cccc(COC(=O)c2ccccc2NC(=O)c2ccco2)c1 | - | 50.6 | - | . | - | -
Oc1c(N=Nc2ccccn2)ccc2ccccc12 | - | 48.3 | - | - | - | -
O=C(c1ccc(-n2cccn2)cc1)N1CCc2c([nH]c3ccccc23)C1c1ccccn1 (centres undefined) | . | - | - | - | - | -
O=C(Nc1ccc(C(F)(F)F)cc1)Nc1ccc2c(c1)[C@H]1C[C@@H](CC(=O)N3CCc4ccccc4C3)O[C@@H](CO)[C@H]1O2 | . | . | . | 97 | . | .
CO[C@@H]1CC[C@@H]2CCN(C)C(=O)[C@@H](C)CN(C)C(=O)c3cccc(C#N)c3OC[C@H]1O2 | . | . | . | - | . | .
O=C1NC(Cc2ccc(O)cc2)c2nc3cc(F)ccc3c(=O)n2-c2cc3ccccc3cc21 (centres undefined) | - | - | - | 66 | - | .
CN(C)CCC(c1ccc(Cl)cc1)c1ccccn1 (centres undefined) | - | - | - | - | - | -
SMILES | Shn3 inh set2 | EBV LMP1 NFkB | Peg3 prom inh | PAX8 inh HTS | HIF-2a block | MITF TRPM1 inh
Cc1cc(C(=O)COC(=O)c2cccnc2Cl)c(C)n1CC1CCCO1 (centres undefined) | - | 65 | - | - | - | -
Clc1cccc(CN2CCc3c([nH]c4ccccc34)C2)c1 | - | - | 60 | - | - | -
C[C@@H]1CN([C@@H](C)CO)C(=O)c2cc(-c3ccccc3)cnc2O[C@H]1CN(C)C(=O)c1ccccc1F | . | . | . | - | . | .
Cc1cc(C(=O)Cn2cnc3cc(F)ccc3c2=O)c(C)n1C1CC1 | 93 | - | - | - | - | -
CCOC(=O)c1c(-c2ccccc2)oc2ccc(O)c(CN3CCN(C)CC3)c12 | - | - | 54 | - | - | -
Cc1noc(C)c1S(=O)(=O)Nc1ccc2c(c1)CC(=O)N([C@H](C)CO)C[C@H](C)[C@@H](CN(C)S(=O)(=O)c1ccc(Cl)cc1)O2 | . | . | . | - | . | .
COc1ccc(C2c3ccc4ccccc4c3Oc3ncn(CCN4CCOCC4)c(=N)c32)cc1OC (centres undefined) | - | - | - | - | - | -
CCc1cc2c(=O)[nH]c(N3CCCC3)nc2s1 | - | - | - | - | - | -
COc1cccc(C(=O)Nc2ccc3c(c2)C(=O)N(C)[C@H]2CC[C@H](CC(=O)NCC(F)(F)F)O[C@@H]2CO3)c1 | . | . | . | - | . | .
O=C(c1c(F)c(F)c(F)c(F)c1F)N1CCN(c2cccc(C(F)(F)F)c2)CC1 | - | - | - | 66.8 | - | -
CCCC(C(=O)NC(C)(C)C)N(Cc1ccc(F)cc1)C(=O)c1snc(C(N)=O)c1N (centres undefined) | - | - | 97 | - | - | -
CNC[C@@H]1Oc2c(NC(=O)c3cnccn3)cccc2C(=O)N([C@H](C)CO)C[C@H]1C | . | . | . | - | . | .
COc1cc(OC)c2c(-c3ccccc3)cc(=O)oc2c1C(CC(=O)N1CCOCC1)c1ccc(N(C)C)cc1 (centres undefined) | - | - | - | - | - | -
C[C@@H]1CN([C@@H](C)CO)C(=O)Cc2cc(NC(=O)Nc3ccccc3)ccc2O[C@H]1CN(C)Cc1ccc2c(c1)OCO2 | . | . | . | - | . | .
COC(=O)C[C@H]1CC[C@H]2[C@H](COc3ccc(NS(=O)(=O)c4ccc(C)cc4)cc3C(=O)N2C)O1 | . | . | . | - | . | .
O=C(c1ccc(S(=O)(=O)N2CCCCC2)cc1)N1CCN(CCN2C(=O)c3cccc4cccc(c34)C2=O)CC1 | - | - | 68 | - | - | -
Cc1cc2c(cc1C)N(C(=O)CCl)CCN2C(=O)CCl | - | - | 109 | - | - | 94
COCC(=O)N(C)C[C@H]1Oc2cc(C#CCC3CCCC3)ccc2S(=O)(=O)N([C@@H](C)CO)C[C@@H]1C | . | . | . | 73 | . | .
C[C@H](CO)N1C[C@H](C)[C@H](CN(C)C(=O)Cc2ccccc2)OCCCC[C@H](C)Oc2ccc(NC(=O)Cc3ccccc3)cc2C1=O | . | . | . | - | . | .
CCCCn1c(C)nc2cc(S(=O)(=O)N3CCOCC3)ccc21 | - | - | - | - | - | -
CO[C@H]1CN(C)C(=O)c2ccc(NC(=O)c3ccc(Oc4ccccc4)cc3)cc2OC[C@@H](C)NC[C@H]1C | . | . | . | - | . | .
O=C(O)CCN1C(=O)/C(=C\c2cccc(Oc3ccccc3)c2)SC1=S | - | - | - | - | 71.6 | -
O=C(N/C(=C\c1ccccc1Cl)C(=O)N1CCOCC1)c1ccc([N+](=O)[O-])cc1 | - | - | - | - | - | -
COc1ccc(CCN2C(=O)CSC2=S)cc1OC | - | - | 59.6 | 90.3 | 61.0 | -
CN(C)Cc1csc(NC(=O)Nc2ccccc2-c2ccccc2)n1 | - | . | - | - | - | .
C[C@@H]1CN([C@@H](C)CO)C(=O)c2ccccc2-c2ccccc2CO[C@@H]1CN(C)C(=O)NC1CCCCC1 | . | . | . | - | . | .
O=C(CCc1ccc(S(=O)(=O)NCc2ccccc2)cc1)NCc1cccnc1 | - | - | - | 127 | - | -
C[C@@H]1CCCCO[C@@H](CN(C)Cc2ccc(Cl)c(Cl)c2)[C@H](C)CN([C@@H](C)CO)C(=O)c2cc(NC(=O)Cc3ccccc3)ccc2O1 | . | . | . | 87 | . | .
O=C(CNC(=O)c1ccccc1)OCc1ccc([N+](=O)[O-])cc1 | - | - | - | - | - | -
CCC(C)NC(=O)c1nc2c(nnn2Cc2ccccc2Cl)c(=O)[nH]1 (centres undefined) | - | - | - | - | - | -
